Compound activity as filed in PubChem.
Most compounds without a hit are left out; they make up all but 4.2% or so of the library.
SW480 rereplic – inducers of DNA re-replication in SW480 colon cancer cells; SW480 DNA re-replication, Hoechst DNA content imaging, 48 h; Potency, µM (titrated, usually from 46.1 µM), inactives show at the highest dose re-replication activation, hits mostly activators; 1.8% of 340,000 active; AID 624297; note: % of control where 0% means no effect; nearly all actives have a fitted effect of over 55% in size
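Image-based DNA-content assay: after two days of treatment, nuclei were labelled with the DNA dye Hoechst and imaged, and hits were compounds raising the count of nuclei showing high fluorescence intensity.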
MCF10A rerep – DNA re-replication induction in MCF 10a cells. MCF 10A DNA re-replication, Hoechst nuclear intensity, 48 h. 2.9% of 350,000 active. Potency, µM (series often up to 46.1 µM), for the others: at the top dose activity, positive = re-replication, most hits filed as activators. AID 624296; note: % of control where 0% means no effect; nearly all actives have a fitted effect of over 50% in size
a7 integrin act – integrin-mediated muscular dystrophy alleviation activation | alpha7betagal myoblasts, beta-gal FDG fluorescence, 48 h | 0.064% of 350,000 active | Potency, µM (titrated, usually from 38.3 µM), for inactives: top-dose activation, hits mostly activators;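 note: 100% = response of the positive control SU9516; nearly all actives have a fitted effect of over 60% in size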
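Alpha7betagal+/- myoblasts (passage 13) were plated 16-24 hr, then exposed to compounds (1:260 dilution of DMSO stock) for 48 hours at 37C. After MPER lysis, β-galactosidase reporter activity was read as FDG fluorescence (ex 480/em 540) after 30 minutes.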
Mito fusion act – blocks mitochondrial division or promotes mitochondrial fusion. S. cerevisiae fusion-defective mutant growth rescue, CellTiterGlo 48 h. Potency, µM (series often up to 46.1 µM), inactives show at the highest dose growth rescue (activation), usual class: activators. 0.23% of 320,000 active. AID 485298; note: % of control where 0% means no effect; nearly all actives have a fitted effect of over 45% in size
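S. cerevisiae fusion-defective temperature-sensitive mutants (e.g. fzo1-1, mgm1-5) grown 48 h at 37C in YPEG (ethanol/glycerol non-fermentable) medium with 23 nl compound per well; growth rescue read as CellTiterGlo luminescence.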
AT treatment – candidate therapy for ataxia-telangiectasia; F2112 A-T fibroblasts, KAP-1 phosphorylation AlphaLISA; neocarzinostatin DNA damage 30 min before lysis; Potency, µM (doses to about 57.5 µM), for the others: top-dose activation, usual class: activators; 0.19% of 320,000 active; note: % of control where 0% means no effect; nearly all actives have a fitted effect of over 45% in size
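ATM-like activity read as KAP-1 phosphorylation via AlphaLISA donor/acceptor antibody pairs after lysis and 6 hr at 25C. Cells were ATM-null patient fibroblasts (F2112, hTERT), dosed 60 min, then exposed to the DSB inducer NCS for 30 min.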
* marks the source's active call; other numbers are inactive results; ? = inconclusive; / = no result shown; ! = repeats disagree; [ ] = another dose, or the depositor's remark. Calls come from the whole dose curve; as a rule, active = well fitted activation curve with a large enough effect; inconclusive = small, poorly fitted or top-dose-only effect; inactive = no such curve, though single readings can be large or run the other way. Potency is the fitted concentration of half-maximal effect.

SMILES	SW480 rereplic	MCF10A rerep	a7 integrin act	Mito fusion act	AT treatment
Cc1ccc(C)c(N2CCN(C(=O)CCc3nc(-c4ccccc4F)no3)CC2)c1	2.7%	16.4µM*	22.0%	/	2.4%
O=S1(=O)c2ccc(Br)cc2N2CCC[C@@H]2CN1C1CC1	0.4%	?	0.0%	/	/
O=[N+]([O-])c1ccccc1/C=N/N1CCN(c2ccncc2S(=O)(=O)N2CCCCC2)CC1	13.2%	1.4%	-32.2%	11.2µM*	-3.6%
CC(C)(C)C(=O)Nc1ccc(C(=O)N/N=C/c2ccccc2OC(=O)c2ccccc2)cc1	?	?	-11.1%	-2.8%	0.4%
CC(=O)[C@@H]1[C@@H](C(=O)c2ccc(F)cc2)[C@]2(C(=O)Nc3ccccc32)[C@H]2C=Cc3cc(F)ccc3N12	?	20.6µM*	11.6%	-9.5%	5.6%
Cc1occc1C(=O)N/N=C/C=C/c1ccc(N(C)C)cc1	0.0116µM*	?	-5.5%	-0.9%	2.0%
C=CCN(c1ccccc1)S(=O)(=O)c1cccc(C(=O)N2CC(C)CC(C)C2)c1 (stereo not drawn)	?	10.3µM*	-32.8%	-4.0%	4.0%
COc1ccc(C(=O)NNC(=O)CSc2nnnn2-c2cc(OC)cc(OC)c2)cc1	-5.1%	-6.8%	-4.6%	-3.2%	5.9%
CO/N=C/CC(=O)c1cnc(-c2ccc(Cl)cc2)s1	-101.6%	4.6%	-9.0%	1.7%	-1.2%
CC(=O)NCCC(=O)N1CCCC(N(C)CCc2ccccc2)C1 (stereo not drawn)	5.4%	3.3%	0.0%	-1.4%	-0.4%
C/C(CCN1CCCCc2nc(C)c(C)cc21)=N\O[C@@H](C)CN1CCCCc2nc(C)c(C)cc21	?	23.1µM*	/	-2.5%	-7.3%
Cc1c(C=O)c(C=O)c(C)n1Cc1ccccc1	?	10µM*	-57.2%	-2.9%	5.0%
CCOC(=O)c1c(NC(=O)COc2ccccc2OCC)sc2c1CC(C)(C)NC2(C)C	?	?	-50.3%	19.9%	-2.1%
Cc1c(S(=O)(=O)N2CCN(c3cccc(Cl)c3)CC2)c(=O)n(C)c(=O)n1C	-4.1%	-2.1%	19.5%	3.6%	0.7%
C(=N\Nc1nncc2ccccc12)/c1ccccn1	2.59µM*	?	1.8%	-1.2%	5.1%
COc1ccccc1[C@@H]1C(c2ccc(F)cc2)=NN(c2ccccc2)[C@H]1C(=O)N1CCOC1=O	20.6µM*	4.11µM*	-18.3%	10.6%	18.9%
COc1cccc(NC(=O)CSC2=C(C#N)C(c3ccco3)C3=C(CCCC3=O)N2)c1 (stereo not drawn)	12.6µM*	25.1µM*	-30.1%	3.4%	-3.7%
CCN1CCN(c2nc(C)c3c(n2)CCCC3=O)CC1	0.3%	0.0%	-15.1%	-2.0%	4.5%
Cc1occc1-c1nnc(SCC(=O)Nc2nc(C(C)(C)C)cs2)o1	?	14.6µM*	-30.4%	2.2%	-2.1%
Cc1cc(NC(=O)CSc2nc(-c3ccco3)cc(C(F)(F)F)n2)n(-c2ccccc2)n1	?	10.3µM*	22.1%	1.9%	/
O=C(O)c1ccc2c(c1)C(=O)N([C@H](Cc1ccc(O)c(O)c1)C(=O)O)C2=O	/	/	/	-4.0%	-12.9%
Cc1ccc(C(=O)NC(C#N)=C(Cl)Cl)cc1	?	9.2µM*	-75.4%	-10.5%	-16.0%
O=C(c1ccc(F)cc1)N1CCC(C(=O)N2CCN(S(=O)(=O)c3cccc([N+](=O)[O-])c3)CC2)CC1	-10.4%	5.9%	-19.5%	-8.4%	6.3%
COc1ccc(C(=O)c2c(C(F)(F)F)oc3c2C(=O)c2ccccc2C3=O)cc1OC	0.731µM*	?	-69.3%	20.4%	/
CC(NC(=O)COC(=O)CNC(=O)C1CCCCC1)c1ccccc1 (stereo not drawn)	5.3%	-4.4%	40.4%	-1.7%	-6.1%
SMILES	SW480 rereplic	MCF10A rerep	a7 integrin act	Mito fusion act	AT treatment
O=S(=O)(c1ccc(F)cc1)N1CCN(C(=S)NC2CC2)CC1	0.581µM*	0.8%	25.8%	-1.3%	-4.3%
COc1ccc(-c2c(C)nn3c(C(F)(F)F)cc(C)nc23)cc1OC	/	/	/	-0.9%	/
COc1cc(CNC(C)c2ccccc2)cc(Br)c1OCc1ccccc1 (stereo not drawn)	23.1µM*	?	-63.8%	-28.7%	20.2%
FC(F)(F)c1nc(-c2cccs2)ncc1-c1nnnn1-c1ccc(Cl)cc1	5.7%	6.51µM*	-56.9%	1.8%	-5.5%
COc1ccc(/C=C/c2ccc3cccc(O)c3n2)c(OC)c1OC	?	1.64µM*	-64.4%	7.8%	-6.8%
CCc1cccc(NC(=O)COC(=O)c2c(C)nn(-c3ccccc3)c2C)c1	/	/	6.5%	/	/
O=C(Nc1cccnc1)c1cc(-c2cccnc2)nc2ccc(Br)cc12	1.4%	-21.7%	6.7%	3.6%	-0.7%
COCCCn1c(SCCc2ccccc2)nc2cc(OC)c(OC)cc2c1=N	-14.0%	7.31µM*	-26.2%	-0.1%	3.2%
N#Cc1c(-c2ccc(Cl)cc2)cc(-c2ccccc2)nc1SCC(=O)O	-4.5%	1.1%	11.5%	-0.1%	-7.5%
CCNC(=O)C1CCCN(c2nc(C)cc(C)n2)C1 (stereo not drawn)	-31.6%	-7.0%	-12.6%	1.6%	3.1%
COc1cccc(-c2cc(C(=O)Nc3cccnc3)no2)c1	5.2%	9.2µM*	-3.6%	-1.2%	2.3%
COc1ccc(NC(=O)CCN2C(=O)C3C4CCC(C4)C3C2=O)cc1 (stereo not drawn)	2.8%	-2.2%	6.6%	4.9%	2.0%
CC1=C(CO)C(=O)OC([C@@H](C)C2CC[C@H]3C4C[C@H]5O[C@]56[C@@H](O)C=CC(=O)[C@]6(C)C4CC[C@]23C)C1 (stereo partly drawn)	?	2.31µM*	-50.8%	-39.7%	5.4%
O=C(O)C1=C(OCc2ccccc2)C(=O)NCC1	4.4%	8.9%	?	-1.2%	9.7%
CC(C)(C)C(=O)Nc1ccccc1N1CCN(c2ccc(F)cc2)CC1	0.3%	20.6µM*	10.3%	-0.1%	-3.3%
CCN(CC)c1ccc(C=C2C(=O)OC(c3ccccc3)OC2=O)cc1 (stereo not drawn)	5.2%	1.9%	24.0%	-7.2%	3.1%
Cc1ccc(S(=O)(=O)N(C)c2cc(S(N)(=O)=O)c(C)cc2C)cc1	1.6%	-0.6%	-15.9%	7.3%	-0.8%
COc1ccc(-c2ccc3c(c2)c(-c2cccs2)c(-c2cc(OC)cc(OC)c2)n3C)cc1	-9.9%	1.9%	25.0%	6.1%	3.0%
Cc1ccc(C(=O)NCCNc2nc3cc(C)c(C)cc3cc2C)cc1	8.2µM*	8.2µM*	16.7%	3.7%	-0.6%
Cc1ccc(/C=C/C(=O)c2ccccc(=O)c2O)cc1C	?	20.6µM*	-21.1%	16.6%	4.2%
CC(=O)NCCC(=O)Nc1nc(-c2cccs2)c(-c2cccs2)s1	-2.6%	2.8%	-10.9%	-10.6%	-2.1%
CN(C)c1nc(C(=O)NN)nc(N(C)C)n1	16.0%	3.66µM*	23.6%	-7.2%	-1.3%
C/C(CC(=O)Nc1ccccn1)=N\NC(=O)c1cnccn1	2.6%	-0.2%	1.4%	-3.1%	21.5%
Cc1cc(C)c2nc(N3C(=O)C(O)=C(C(=O)c4ccco4)C3c3cccc(O)c3)sc2c1 (stereo not drawn)	1.3%	20.6µM*	?	-0.9%	-2.4%
O=C(NCCNc1ccc([N+](=O)[O-])cc1)c1ccccc1Cl	/	/	-4.4%	/	/
O=C(C1CCN(S(=O)(=O)c2ccc(Cl)cc2)CC1)N1CCN(c2ccccn2)CC1	-5.1%	3.3%	6.0%	0.8%	4.5%
